Most compounds without a hit are left out; they make up all but 2.3% or so of the library.
C diff HTS – C. difficile growth inhibitors, primary screen, HTS | Clostridium difficile clinical isolate growth, OD600, 24 h; hits give low values | growth activity, negative = inhibition, % at 16 µg/mL (by protocol) | 86,000 compounds, 0.25% hits | AID 1259249, 2017;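 active = mean growth activity at or below -80% and every replicate also at or below -80%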;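 note: 0% = DMSO wells and -100% = levofloxacin 16 µg/mL wells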
Pf Dd2 inh – P. falciparum Dd2 growth inhibitors, primary screen, SYBR Green fluorescence, single dose replicates; 94,000 compounds, 2.3% hits; 72 h; hits give low values; activity change, % at 10 µM; in the data active = activity change below about -80%
Numbers without * were called inactive; ? = inconclusive; · = no result given; ! = a repeat was not active.

SMILES | C diff HTS | Pf Dd2 inh
COc1ccc2c3c([nH]c2c1)[C@@H](CO)N(Cc1ccccc1)CC31CCN(C(C)=O)CC1 | · | 20.4
C[C@H](CO)N1C[C@H](C)[C@@H](CN(C)C)Oc2ccc(NS(C)(=O)=O)cc2C1=O | 2.7 | 13.5
O=C(C[C@@H]1C=C[C@H](NC(=O)Nc2cc(F)ccc2F)[C@H](CO)O1)Nc1ccc(-c2ccccc2)cc1 | -1.6 | ·
CCCN1C[C@@H](C)[C@H](OC)CN(C)C(=O)c2cc(NC(=O)COC)ccc2OC[C@@H]1C | 1.4 | -0.8
CN(C)C(=O)c1ccc(-c2ccc(C3[C@@H]4CN(Cc5ccc6c(c5)OCO6)C[C@H]3N4)cc2)cc1 (stereo partly drawn) | -5.2 | -81.7*!
CCCNC(=O)Nc1ccc2c(c1)C(=O)N(C)C[C@H](OC)[C@@H](C)CN(C(=O)C1CCOCC1)[C@H](C)CO2 | · | -78.8
CCC(=O)NC[C@@H]1[C@@H](c2ccc(C3=CCCCC3)cc2)[C@@H](CO)N1CC1CC1 | 12.2 | -65.1
CCCNC(=O)N(C)C[C@@H]1Oc2ncc(-c3ccc(F)cc3)cc2C(=O)N([C@H](C)CO)C[C@H]1C | 3.5 | 5.9
C[C@H]1CN([C@@H](C)CO)C(=O)c2cccc(NC(=O)c3nc4ccccc4s3)c2O[C@@H]1CN(C)Cc1ccc(C(F)(F)F)cc1 | · | -45.2
CCCC#Cc1ccc2c(c1)O[C@@H](CN(C)C(=O)c1ccccc1F)[C@@H](C)CN([C@@H](C)CO)S2(=O)=O | 18.4 | -83.4*
C[C@@H]1CCCCO[C@@H](CN(C)C(=O)Nc2ccc3c(c2)OCO3)[C@H](C)CN([C@@H](C)CO)C(=O)c2cc(NC(=O)Nc3ccc(F)cc3)ccc2O1 | 2.0 | 3.6
C[C@@H]1CN([C@@H](C)CO)C(=O)Cc2cc(NS(C)(=O)=O)ccc2O[C@H]1CN(C)Cc1ccc(C(=O)Nc2ccccc2N)cc1 | 3.5 | 8.1
Cc1ccc(S(=O)(=O)N(C)C[C@@H]2OCCCC[C@H](C)Oc3ccc(NC(=O)Nc4ccccc4)cc3C(=O)N([C@H](C)CO)C[C@@H]2C)cc1 | -1.0 | ?
COc1ccc(NC(=O)Nc2ccc3c(c2)CC(=O)N([C@@H](C)CO)C[C@@H](C)[C@H](CN(C)CC2CCCCC2)O3)cc1 | -16.7 | -90.4*
CC(=O)N1[C@@H](CO)[C@@H](c2ccc(-c3ccc(F)cc3)cc2)[C@@H]1CNC(=O)C1CC1 | -7.6 | -6.8
CCCc1cn(CC[C@@H]2CC[C@H](NC(=O)Nc3ccccc3F)[C@@H](CO)O2)nn1 | · | -12.4
Cc1noc(C)c1S(=O)(=O)Nc1ccc2c(c1)C(=O)N([C@@H](C)CO)C[C@H](C)[C@H](CN(C)Cc1ccc(C(F)(F)F)cc1)O2 | -0.2 | 11.6
C[C@H]1CN([C@@H](C)CO)S(=O)(=O)c2ccc(/C=C/c3ccccc3)cc2O[C@H]1CN(C)CC1CC1 | 19.1 | -83.5*
N#C[C@H]1[C@@H](c2ccc(C#CC3CC3)cc2)[C@H](CO)N1S(=O)(=O)c1ccccc1 | 4.5 | -84.6*
Cc1ccccc1S(=O)(=O)N(C)C[C@H]1OCc2ccccc2-c2ccccc2C(=O)N([C@@H](C)CO)C[C@H]1C | 1.3 | -86.6*
c1cncc(-c2ccc(C3[C@@H]4CN(Cc5ccc6c(c5)OCO6)C[C@H]3N4)cc2)c1 (stereo partly drawn) | -4.1 | -37.4
CO[C@H]1CN(C)C(=O)c2ccc(NC(=O)NC(C)C)cc2OC[C@H](C)N(Cc2ccccc2)C[C@H]1C | · | -46.6
COc1ccc(S(=O)(=O)Nc2ccc3c(c2)C(=O)N([C@H](C)CO)C[C@@H](C)[C@H](CN(C)Cc2ccc(C(=O)Nc4ccccc4N)cc2)O3)cc1 | -1.6 | -4.3
CC(C)NC(=O)N1[C@H](C#N)[C@H](c2ccc(C#CC3CCCC3)cc2)[C@@H]1CO | 0.5 | -87.5*
CCCNC(=O)N1[C@H](CO)[C@H](c2ccccc2)[C@@H]1CNC(=O)c1ccc(F)cc1 | · | -2.7
O=C(Nc1ccccc1F)N1CC(=O)N2[C@H](CO)[C@H](c3ccc(-c4cccnc4)cc3)[C@@H]2C1 | -3.6 | 1.0
O=C(c1cccnc1)N1CC(=O)N2[C@H](C1)[C@@H](c1ccc(-c3cccnc3)cc1)[C@@H]2CO | -6.0 | -87.2*

Assay outcomes deposited in PubChem by Broad Institute.
